Experiment [1] can be described thus: Cellular viability qHTS for adrenocortical cancer (ACC) cell line SW-13 (AID 1963989). Further: nearly all actives have a fitted effect of over 65% in size. The note with it: SW-13 ACC cells viability, CellTiter-Glo, 48 h; activity (max response): stronger effect = lower value. In short, it runs like this: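 48 h treatment, SW-13 in ITS/DMEM serum-free; doses up to 46 uM; readout CellTiter-Glo luminescence; curve fit four-parameter logistic.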

Experiment [2] in a line: Cellular viability qHTS for adrenocortical cancer (ACC) cell line NCI-H295R (AID 1963990). Further: nearly all actives have a fitted effect of over 60% in size. The conditions noted are these: CellTiter-Glo ATP luminescence, 48 h; series mostly up to 46.1 µM. Put shortly:
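Compound titrations (up to 46 uM final) are applied to NCI-H295R cultures for 48 h at 37C. Viable cell number is estimated by CellTiter-Glo signal, normalised to DMSO and doxorubicin controls.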

The structures appear in SMILES notation. Records with an inconclusive call do not appear. Activity calls are given as the source filed them. The call rests on the fitted dose curve; in most records, active means well fitted cell-killing curve with a large enough effect; inconclusive means small, poorly fitted or top-dose-only effect; inactive means flat fitted curve, though single readings scatter.
Potency means the concentration at half of the fitted maximal effect.

On to `OC1CCC(Oc2cccc3cnc(Nc4ccc5nc[nH]c5c4)nc23)CC1` (configuration not stated), for which the Potency in experiment [1] is 7.94 µM (active); in experiment [2], 2.51 µM (active).

Source of the values: PubChem BioAssay (NCATS).
